This passage reports z-score and composite z-score results from PubChem BioAssay.

Assay [1] can be described thus: HepG2 liver cancer cell viability effects, profiling panel, resazurin fluorescence, 24 h, PK04 Diversity Set (AID 1172). Further: test concentration not given here. The conditions noted are these: higher = more signal. (The colour change of resazurin is a common sign of viable cells or microbes.)
Assay [2] is described as follows: basal S. cerevisiae growth modulation, no modifier, primary screen, OD600, strain BY4716, 24 h, basal condition (AID 1173). The conditions noted are these: OD600, 24 h, higher = more signal, called active from +8 up or from −8 down.
Assay [3] can be described thus: MM1S myeloma cell viability, profiling panel, resazurin fluorescence, basal, 24 h, PK04 Diversity Set (AID 1174).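 Further: MM1S multiple myeloma cell line; test concentration not given here.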 Conditions: higher = more signal, called active from +8 up or from −8 down.
Assay [4] deals with Dihydroorotate dehydrogenase (quinone), mitochondrial (Plasmodium falciparum (isolate 3D7)) (UniProt Q08210). Put plainly: PfDHODH enzyme inhibitors, primary screen, biochemical, C-terminal His tag, absorbance 600 nm (AID 1175).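 Further: recombinant parasite enzyme with a five histidine tag at its C terminus; test concentration not given here.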 The conditions noted are these: DCIP absorbance 600 nm, higher = more signal, called active from +8 up or from −8 down.
Assay [5] in a line: P. aeruginosa biofilm formation inhibitors, primary screen, strain PAO1, LB-PBS medium, absorbance 600 nm (AID 1176). Further: test concentration not given here. Conditions: P. aeruginosa PAO1 growth/biofilm, A600, 12 h; higher = more signal.
The nature of assay [6]: S. cerevisiae RM11-1a growth modifiers, primary screen, strain RM11-1a, OD600, basal, 24 h (AID 1177).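 Further: cultures grown under basal conditions with no added stressor; test concentration not given here.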 The conditions noted are these: OD600, 24 h, higher = more signal, called active from +8 up or from −8 down.
A short description of assay [7]: E. coli acrAB mutant growth effects, primary screen, E. coli filamentation inducers, strain DRC39, OD650, 24 h (AID 1178).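 Further: growth measured as culture turbidity by optical density at 650 nm; test concentration not given here.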 Conditions: higher = more signal, called active from +8 up or from −8 down.
Assay [8] can be described thus: E. coli acrAB mutant growth effects, primary screen, E. coli filamentation inducers, strain DRC39, OD650, 48 h (AID 1179).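 Further: screen aims at cell division blockers that make cells filament.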 Conditions: E. coli DRC39 delta-acrAB growth, higher = more signal, called active from +8 up or from −8 down.
Assay [9] is described as follows: RPMI8226 myeloma cell viability, profiling panel, resazurin fluorescence, basal, 24 h, PK04 Diversity Set (AID 1180).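 Further: RPMI8826 multiple myeloma cell line at 5000 cells per well; test concentration not given here.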 The conditions noted are these: higher = more signal.
The target in assay [10] is E3 ubiquitin-protein ligase XIAP (Homo sapiens) (UniProt P98170). Put plainly: XIAP binders, primary screen, biophysical, small-molecule microarray, fluorescence 635 nm (AID 1181).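 Further: score merges 667 nm emission and signal to noise over triplicate slides.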 The conditions noted are these: small-molecule microarray binding, higher = more signal.

Activity calls are given as the source filed them. Unless noted, how the calls were made is not given here.

Chain of E3 ubiquitin-protein ligase XIAP (Homo sapiens) (P98170 whole entry, looked up): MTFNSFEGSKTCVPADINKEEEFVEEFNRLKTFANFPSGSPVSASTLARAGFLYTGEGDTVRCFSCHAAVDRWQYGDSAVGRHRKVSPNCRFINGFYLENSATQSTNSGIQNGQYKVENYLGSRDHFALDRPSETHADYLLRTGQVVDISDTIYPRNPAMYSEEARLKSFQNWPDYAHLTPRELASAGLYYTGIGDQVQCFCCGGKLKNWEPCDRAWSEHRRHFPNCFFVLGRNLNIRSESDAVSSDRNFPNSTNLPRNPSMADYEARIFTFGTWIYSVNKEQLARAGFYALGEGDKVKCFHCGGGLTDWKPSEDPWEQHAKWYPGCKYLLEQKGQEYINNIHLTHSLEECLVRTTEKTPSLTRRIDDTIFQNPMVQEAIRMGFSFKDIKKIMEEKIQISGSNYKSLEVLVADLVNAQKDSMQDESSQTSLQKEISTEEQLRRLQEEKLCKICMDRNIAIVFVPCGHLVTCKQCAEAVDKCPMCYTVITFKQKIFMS
Chain of Dihydroorotate dehydrogenase (quinone), mitochondrial (Plasmodium falciparum (isolate 3D7)) (Q08210 whole entry, looked up): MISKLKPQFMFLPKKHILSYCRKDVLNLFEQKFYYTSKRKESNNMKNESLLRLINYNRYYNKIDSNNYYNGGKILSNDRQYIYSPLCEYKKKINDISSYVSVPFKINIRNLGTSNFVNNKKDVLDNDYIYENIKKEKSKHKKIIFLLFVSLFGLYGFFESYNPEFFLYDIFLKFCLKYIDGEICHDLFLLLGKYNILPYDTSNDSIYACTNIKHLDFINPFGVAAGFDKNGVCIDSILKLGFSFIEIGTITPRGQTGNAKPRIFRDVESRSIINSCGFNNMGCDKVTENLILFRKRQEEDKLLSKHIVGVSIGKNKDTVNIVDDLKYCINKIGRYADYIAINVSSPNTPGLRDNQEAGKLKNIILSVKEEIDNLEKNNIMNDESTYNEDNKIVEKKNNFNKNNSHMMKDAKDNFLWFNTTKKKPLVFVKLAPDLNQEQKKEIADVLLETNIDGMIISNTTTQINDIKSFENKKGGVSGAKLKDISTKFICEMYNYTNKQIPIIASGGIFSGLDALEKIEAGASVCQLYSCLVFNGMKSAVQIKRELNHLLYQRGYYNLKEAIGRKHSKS

As for `COc1cc2c(cc1O)C=[N+](Cc1cccc(OC(F)(F)F)c1)CC2`, the z-score in assay [1] was -0.935; in assay [2], 0.165 (inactive); in [3], -0.682 (inactive); in assay [5], -0.531 (inactive); in [6], -0.957 (inactive); in [7] it was 0.0214 (inactive). Further, the results for the z-score in [8] and in assay [9] were 0.569 (inactive) and -1.25, respectively. Also, the composite z-score in assay [4] is -3.35 (inactive); in assay [10], -0.259.

For the compound `CN1C2C=C(CCCO)C(C3C(=O)N(C(N)=O)C(=O)C32)C1c1ccc(CN2CCCC2)cc1` (stereo not given), the z-score in assay [1] is -0.163; in assay [2], 0.464 (inactive); in [3] it was -0.508 (inactive); in assay [5], 0.661 (inactive); in assay [6] it was -0.56 (inactive); in assay [7], 0.359 (inactive). In addition, the z-score is 0.259 (inactive) in [8] and -0.287 in assay [9]. Besides, the composite z-score in [4] is -0.157 (inactive); in assay [10], -0.0703.

On to `COC(=O)c1c(CC[C@@H](CO)NC(=O)N[C@@H](C)Cn2cc(C3(O)CCCCC3)nn2)oc(C(C)=O)c1C(=O)OC`, for which the z-score in [1] is -1.26; in [2], -2.52 (inactive); in assay [3], -0.131 (inactive); in assay [5] it was 0.0793 (inactive); in [6], -0.314 (inactive); in [7] it was 0.104 (inactive). The z-score in assay [8] is -0.305 (inactive); in assay [9], -0.8. The composite z-score was -2.71 (inactive) in [4] and -0.039 in assay [10].

For `CCCC#C[Si](O[C@H](CC)c1cn([C@H](CO)Cc2ccccc2)nn1)(C(C)C)C(C)C`, the z-score is 0.442 in assay [1]; -12.8 (active) in assay [2]; 0.11 (inactive) in assay [3]; 0.0885 (inactive) in [5]; 0.852 (inactive) in assay [6]; -0.281 (inactive) in assay [7]. Moreover, the z-score in assay [8] is -0.154 (inactive); in assay [9], 0.114. Moreover, the composite z-score in [4] was 0.225 (inactive); in assay [10] it was -0.121.

With `O=C1c2ccccc2[C@@]2(Cc3ccccc3N(CC(F)(F)F)C2=O)[C@H](c2ccc(CO)cc2)N1Cc1ccccc1Cl`, the z-score in assay [1] is 0.0685; in assay [2] it was 0.386 (inactive); in assay [3], 0.192 (inactive); in [5] it was 0.848 (inactive); in [6], -0.399 (inactive); in [7] it was 0.424 (inactive). For the same compound, the z-score in assay [8] is -0.411 (inactive); in assay [9], 0.638. For the same compound, the composite z-score in assay [4] is -22.2 (active); in assay [10], 0.176.

`[N-]=[N+]=NCc1ccccc1[C@@H]1OC(c2ccc(OCCCO)cc2)=N[C@]1(CCS(=O)(=O)c1ccccc1)C(=O)NCc1ccccc1`: the z-score in assay [1] is 0.239; in assay [2], 0.743 (inactive); in assay [3], -0.304 (inactive); in [5] it was 0.882 (inactive); in assay [6], 0.797 (inactive); in [7], 0.198 (inactive). Moreover, the z-score in assay [8] was -0.678 (inactive); in assay [9], 0.144. Also, the figures for the composite z-score in assay [4] and in assay [10] were 0.59 (inactive) and 0.194, respectively.

As to `C=C(COC)/C(=C/C[C@H](OC(=O)c1ccncc1)c1ccc(OCCO)cc1)c1cnc2ccccc2c1`, the z-score was 0.444 in [1]; -0.309 (inactive) in assay [2]; -0.389 (inactive) in assay [3]; 0.424 (inactive) in assay [5]; -0.401 (inactive) in assay [6]; -0.802 (inactive) in assay [7]. In addition, the z-score in [8] is -0.679 (inactive); in assay [9], -0.342. Further, the composite z-score was -3.5 (inactive) in [4] and -0.174 in assay [10].

For the compound `COc1cc2c(cc1OC)CN(C(=O)[C@H]1[C@@H]3C(=O)O[C@@H](c4ccccc4)[C@@H](c4ccccc4)N3[C@@H](c3ccc(O)cc3)[C@]13C(=O)Nc1ccc(C#CC4=CCCCC4)cc13)CC2`, the z-score in [1] was -0.436; in [2], -1.16 (inactive); in assay [3], -0.16 (inactive); in assay [5], 1.08 (inactive); in assay [6], 0.449 (inactive); in assay [7] it was -0.222 (inactive). In addition, the z-score was -0.273 (inactive) in assay [8] and 0.916 in assay [9]. For the same compound, the composite z-score in [4] was -1.05 (inactive); in assay [10], -0.359.

As for `COC(=O)[C@@]1(Cc2ccc(OC)cc2)[C@H]2c3cc(C(=O)N4CCCC4)n(Cc4ccc(OC)c(OC)c4)c3C[C@H]2CN1C(=O)c1ccccc1`, the z-score is 0.277 in assay [1]; 1.66 (inactive) in assay [2]; -0.994 (inactive) in assay [3]; 0.259 (inactive) in assay [5]; 0.744 (inactive) in assay [6]; -0.333 (inactive) in assay [7]. Besides, the z-score in assay [8] is -0.888 (inactive); in assay [9] it was -0.636. The figures for the composite z-score in assay [4] and in [10] were -0.245 (inactive) and -0.0541, respectively.

With `COCCOC(=O)N1C(=O)[C@@]2(c3ccccc31)[C@H](c1ccc(O)cc1)N1[C@H](c3ccccc3)[C@H](c3ccccc3)OC(=O)[C@H]1[C@@H]2C(=O)NC[C@H](O)c1ccccc1`, the z-score in assay [1] was -0.796; in [2], 0.861 (inactive); in [3], -0.397 (inactive); in assay [5] it was 0.173 (inactive); in assay [6] it was 0.957 (inactive); in assay [7], -1.12 (inactive). Also, the z-score in assay [8] was -1.29 (inactive); in [9] it was -0.199. Besides, the values for the composite z-score in [4] and in assay [10] were 0.873 (inactive) and 0.201, respectively.

For `COc1ccc([Si](C)(C)[C@H]2[C@H](CCO)O[C@@]3(C(=O)N(Cc4ccc(N5C(=O)COc6ccccc65)cc4)c4ccccc43)[C@@H]2C)cc1`, the z-score was -1.97 in assay [1]; 0.573 (inactive) in assay [2]; -4.21 (inactive) in [3]; 3.06 (inactive) in [5]; 3.3 (inactive) in [6]; 0.404 (inactive) in [7]. Also, the values for the z-score in assay [8] and in assay [9] were -0.288 (inactive) and -5.05, respectively. Besides, the composite z-score in assay [4] is -0.349 (inactive); in assay [10], 0.144.
